Source: PubChem BioAssay (Tox21)
Records with an inconclusive call do not appear. Activity calls are given as the source filed them. Unless noted, the call rests on the fitted dose curve; in most records, active means well fitted curve in the direction sought with a large enough effect in the repeat runs; inconclusive means weak or mixed curves; inactive means no such curve, though single readings can be large; an effect the other way counts as inactive or inconclusive.

Columns and labels:
[1] = qHTS assay to identify small molecule antagonists of the peroxisome proliferator-activated receptor delta (PPARd) signaling pathway - cell viability counter screen (AID 743213); further: nearly all actives have a fitted effect of over 50% in size
How it was run: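 Cytotoxicity counter screen: CellTiter-Glo luminescence read 30 min after addition, in the same wells as the reporter assay. There, PPARd UAS-bla HEK293H cells (3000/well) were treated 17 h at 37 C with compound and 300 nM L165041.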

[2] = qHTS assay to identify small molecule agonists of the farnesoid-X-receptor (FXR) signaling pathway - cell viability counter screen (AID 743218); further: nearly all actives have a fitted effect of over 45% in size; further: potency means the concentration at half of the fitted maximal effect
How it was run: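 FXR-UAS-bla HEK 293T cells, plated 5 h at 37 C, were exposed to compounds for 16 h at 37 C. CellTiter-Glo was then added to the same wells as the bla readout; luminescence read after 30 min at room temperature.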

[3] = qHTS assay to identify small molecule antagonists of the farnesoid-X-receptor (FXR) signaling pathway - cell viability counter screen (AID 743221; active means well fitted cell-killing curve with a large enough effect in the repeat runs, not every such curve was filed as active; further: nearly all actives have a fitted effect of over 50% in size; further: potency means the concentration at half of the fitted maximal effect)
How it was run: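 FXR-UAS-bla HEK 293T cells were treated with test compounds plus chenodeoxycholic acid (50 uM final) for 16 h at 37 C. Cell viability in the same wells was then read as CellTiter-Glo luminescence after 30 min at room temperature.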

[4] = molecular target: Vitamin D3 receptor (Homo sapiens) (UniProt P11473); assay: qHTS assay to identify small molecule agonists of the vitamin D receptor (VDR) signaling pathway (AID 743222; calls by dose curve)
Vitamin D3 receptor (Homo sapiens), sequence (P11473 whole entry, looked up): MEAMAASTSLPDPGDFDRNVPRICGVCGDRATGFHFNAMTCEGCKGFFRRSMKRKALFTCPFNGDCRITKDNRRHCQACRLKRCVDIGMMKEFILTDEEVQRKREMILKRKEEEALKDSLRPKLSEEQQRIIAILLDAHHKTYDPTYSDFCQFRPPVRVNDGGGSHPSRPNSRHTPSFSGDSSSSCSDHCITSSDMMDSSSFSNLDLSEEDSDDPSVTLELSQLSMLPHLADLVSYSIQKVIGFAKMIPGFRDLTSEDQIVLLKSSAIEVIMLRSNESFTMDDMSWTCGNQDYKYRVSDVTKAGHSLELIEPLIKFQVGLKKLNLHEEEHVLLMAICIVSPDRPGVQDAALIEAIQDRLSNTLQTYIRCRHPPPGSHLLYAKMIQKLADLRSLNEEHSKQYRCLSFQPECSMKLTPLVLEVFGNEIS
How it was run: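 VDR-bla cells were plated 4 h at 37C/5% CO2, then exposed to compounds in DMSO for 16 h. After LiveBLAzer B/G FRET substrate addition and 2 h at room temperature, beta-lactamase reporter fluorescence was read.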

[5] = molecular target: Vitamin D3 receptor (Homo sapiens) (UniProt P11473); assay: qHTS assay to identify small molecule antagonists of the vitamin D receptor (VDR) signaling pathway (AID 743223; active means well fitted inhibition curve with a large enough effect in the signal ratio in the repeat runs, not every such curve was filed as active; the % refers to the signal ratio)
How it was run: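 VDR-bla cells were plated, incubated 4 h at 37C, then given compound and 1alpha,25-dihydroxyvitamin D3 (3 nM final). After 16 h at 37C, LiveBLAzer B/G FRET substrate was added for 2 h at room temperature and fluorescence read.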

[6] = qHTS assay to identify small molecule agonists of the vitamin D receptor (VDR) signaling pathway - cell viability counter screen (AID 743224); further: series mostly up to about 63 µM; nearly all actives have a fitted effect of over 50% in size
How it was run: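 VDR-bla cells were preincubated 4 h at 37C/5% CO2, then exposed to compounds for 16 h. After the 2 h room-temperature bla FRET read, CellTiter-Glo was added to the same wells and luminescence read after 30 min.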

[7] = qHTS assay to identify small molecule antagonists of the vitamin D receptor (VDR) signaling pathway - cell viability counter screen (AID 743225); further: nearly all actives have a fitted effect of over 50% in size
How it was run: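 VDR-bla HEK 293T cells, 4 h pre-incubation at 37C, then compound plus 1-alpha,25-dihydroxyvitamin D3 (3 nM final) for 16 h. After the beta-lactamase FRET read, CellTiter-Glo was added to the same wells; luminescence after 30 min at room temperature.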

[8] = qHTS assay to identify small molecule agonists of the NFkB signaling pathway - cell viability counter screen (AID 1159515; calls by dose curve; further: series mostly up to about 61 µM; nearly all actives have a fitted effect of over 55% in size)
How it was run: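 NFkB-bla ME-180 cells, 2,000/well, were plated overnight at 37 C, 5% CO2, then exposed to compounds in DMSO for 5 hr. After the bla FRET read, CellTiter-Glo was added to the same wells; luminescence was read after 30 min at room temperature.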

[9] = qHTS assay to identify small molecule agonists of the endoplasmic reticulum stress response signaling pathway (AID 1159516; active means well fitted activation curve with a large enough effect in the signal ratio in the repeat runs, not every such curve was filed as active; the % refers to the signal ratio)
How it was run: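 CellSensor ESRE-bla HeLa cells, carrying a beta-lactamase reporter driven by the ER stress response element, were plated overnight and exposed to compounds for 5 hr at 37 C. Reporter activity was read as FRET substrate fluorescence after 2 hr at room temperature.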

[10] = qHTS assay to identify small molecule antagonists of the retinoid-related orphan receptor gamma (ROR-gamma) signaling pathway - cell viability counter screen (AID 1159520); further: nearly all actives have a fitted effect of over 50% in size
How it was run: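 Cytotoxicity was read from cellular ATP (CellTiter-Glo luminescence) after 16 hr at 37 C with 1 uM doxycycline induction. The inducer was added 2 hr after compound transfer to Tet-on ROR gamma CHO cells.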

[11] = molecular target: Nuclear receptor ROR-gamma (Homo sapiens) (UniProt P51449); assay: qHTS assay to identify small molecule antagonists of the retinoid-related orphan receptor gamma (ROR-gamma) signaling pathway (AID 1159521)
How it was run: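 Tet-on RORγ CHO cells carrying a ROR response element–luciferase reporter were pretreated with compounds for 2 h, then induced with 1 uM (final) doxycycline hyclate for 16 h at 37 C. Antagonism was read as decreased ONE-Glo luminescence.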

[12] = qHTS assay to identify small molecule agonists of the AP-1 signaling pathway - cell viability counter screen (AID 1159525; calls by dose curve; further: nearly all actives have a fitted effect of over 55% in size)
How it was run: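 Luminescent ATP readout (Cell Titer Glo, 30 min RT), normalised to DMSO and tetra n-octyl ammonium bromide controls. Cells were ME-180 AP-1-bla in 0.5% dialyzed FBS Opti-MEM, with a 5 h, 37 °C compound exposure.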

[13] = qHTS assay to identify small molecule agonists of the AP-1 signaling pathway (AID 1159526; calls by dose curve)
[14] = molecular target: Retinoic acid receptor RXR-alpha (Homo sapiens) (UniProt P19793); assay: qHTS assay to identify small molecule agonists of the RXR signaling pathway (AID 1159527; calls by dose curve; further: nearly all actives have a fitted effect of over 35% in size)
Retinoic acid receptor RXR-alpha (Homo sapiens), sequence (P19793 whole entry, looked up): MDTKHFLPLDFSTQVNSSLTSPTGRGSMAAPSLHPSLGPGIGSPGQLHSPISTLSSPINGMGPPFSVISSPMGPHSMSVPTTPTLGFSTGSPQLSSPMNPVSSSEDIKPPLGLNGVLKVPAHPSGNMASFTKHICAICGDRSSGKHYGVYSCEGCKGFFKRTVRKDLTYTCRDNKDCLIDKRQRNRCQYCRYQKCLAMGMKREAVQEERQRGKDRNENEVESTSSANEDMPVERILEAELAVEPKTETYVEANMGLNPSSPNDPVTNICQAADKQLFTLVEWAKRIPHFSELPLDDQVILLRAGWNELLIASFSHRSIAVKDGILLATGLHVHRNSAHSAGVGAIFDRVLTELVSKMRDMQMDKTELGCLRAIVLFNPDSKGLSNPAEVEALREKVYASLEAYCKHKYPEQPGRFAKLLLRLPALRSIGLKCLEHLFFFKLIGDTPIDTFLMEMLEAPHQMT
How it was run: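 GeneBLAzer RXR-alpha-UAS-bla HEK 293T cells in medium with 2% charcoal-stripped FBS, pre-incubated 5 hr at 37 C, then exposed to compounds 16 hr. Beta-lactamase reporter read by FRET substrate, 2 hr room temperature, 460/530 nm emission.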

[15] = qHTS assay to identify small molecule agonists of the peroxisome proliferator-activated receptor delta (PPARd) signaling pathway - cell viability counter screen (AID 743211); further: nearly all actives have a fitted effect of over 55% in size
How it was run: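 PPARd-bla HEK293H cells (UAS-beta-lactamase reporter) were treated with compounds for 17 h at 37 C. Viability was then read in the same wells by CellTiter-Glo luminescence after 30 min at room temperature.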

[16] = molecular target: Peroxisome proliferator-activated receptor delta (Homo sapiens) (UniProt Q03181); assay: qHTS assay to identify small molecule agonists of the peroxisome proliferator-activated receptor delta (PPARd) signaling pathway (AID 743212; calls by dose curve)
Peroxisome proliferator-activated receptor delta (Homo sapiens), sequence (Q03181 whole entry, looked up): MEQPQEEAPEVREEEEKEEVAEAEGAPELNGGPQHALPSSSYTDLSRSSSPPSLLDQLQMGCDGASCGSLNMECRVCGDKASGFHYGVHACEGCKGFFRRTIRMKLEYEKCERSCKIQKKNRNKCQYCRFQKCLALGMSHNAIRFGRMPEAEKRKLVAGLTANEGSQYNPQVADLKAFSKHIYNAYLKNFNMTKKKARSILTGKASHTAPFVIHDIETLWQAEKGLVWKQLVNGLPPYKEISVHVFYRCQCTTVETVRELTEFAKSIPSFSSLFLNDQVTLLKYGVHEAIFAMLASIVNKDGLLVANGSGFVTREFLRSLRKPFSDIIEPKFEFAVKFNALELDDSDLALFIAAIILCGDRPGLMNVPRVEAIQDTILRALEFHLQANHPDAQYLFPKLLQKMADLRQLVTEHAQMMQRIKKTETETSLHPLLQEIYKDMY
How it was run: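 HEK293H UAS-bla reporter cells, human PPARd system; compounds delivered in DMSO after 5 h plating, then at 37 C. Beta-lactamase FRET read, 2 h RT substrate step.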

[17] = molecular target: Peroxisome proliferator-activated receptor delta (Homo sapiens) (UniProt Q03181); assay: qHTS assay to identify small molecule antagonists of the peroxisome proliferator-activated receptor delta (PPARd) signaling pathway (AID 743215; active means well fitted inhibition curve with a large enough effect in the signal ratio in the repeat runs, not every such curve was filed as active; the % refers to the signal ratio;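 further: cells stimulated with agonist L165041 at 300 nM final during compound exposure; series mostly up to about 62 µM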)
How it was run: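 PPARd UAS-bla HEK293H cells were pre-incubated 5 h at 37 C, then given test compounds in DMSO plus agonist L165041 (300 nM final). After 17 h at 37 C, beta-lactamase FRET substrate was added; fluorescence read after 2 h at room temperature.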

[18] = molecular target: Bile acid receptor (Homo sapiens) (UniProt Q96RI1); assay: qHTS assay to identify small molecule antagonists of the farnesoid-X-receptor (FXR) signaling pathway (AID 743217; active means well fitted inhibition curve with a large enough effect in the signal ratio in the repeat runs, not every such curve was filed as active; the % refers to the signal ratio)
Bile acid receptor (Homo sapiens), sequence (Q96RI1 whole entry, looked up): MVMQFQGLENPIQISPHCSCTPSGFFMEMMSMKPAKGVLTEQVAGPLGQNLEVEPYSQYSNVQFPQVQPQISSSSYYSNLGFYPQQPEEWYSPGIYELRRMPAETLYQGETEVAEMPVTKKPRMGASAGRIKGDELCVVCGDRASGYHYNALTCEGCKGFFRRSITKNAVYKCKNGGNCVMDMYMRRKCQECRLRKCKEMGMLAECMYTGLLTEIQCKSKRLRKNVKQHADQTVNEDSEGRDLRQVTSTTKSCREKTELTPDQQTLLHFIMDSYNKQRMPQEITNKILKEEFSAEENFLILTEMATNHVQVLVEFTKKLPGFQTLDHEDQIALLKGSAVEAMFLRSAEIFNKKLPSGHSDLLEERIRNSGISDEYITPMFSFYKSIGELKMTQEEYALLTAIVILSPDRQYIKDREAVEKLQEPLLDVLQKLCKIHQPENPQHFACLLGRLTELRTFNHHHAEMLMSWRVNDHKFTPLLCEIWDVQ
How it was run: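 FXR-UAS-bla HEK 293T cells pre-incubated 5 h at 37 °C, then exposed to compounds with chenodeoxycholic acid (50 uM final) for 16 h at 37 °C. Beta-lactamase reporter read by LiveBLAzer B/G FRET substrate fluorescence after 2 h at room temperature.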

[19] = molecular target: Bile acid receptor (Homo sapiens) (UniProt Q96RI1); assay: qHTS assay to identify small molecule agonists of the farnesoid-X-receptor (FXR) signaling pathway (AID 743220; active means well fitted activation curve with a large enough effect in the signal ratio in the repeat runs, not every such curve was filed as active; the % refers to the signal ratio)
How it was run: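 Beta-lactamase reporter under UAS control in GeneBLAzer FXR HEK 293T cells (5000/well) measured with LiveBLAzer FRET substrate after 2 h at room temperature. Compound exposure lasted 16 h at 37C.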

Measured: Potency

CCCC(=O)OCOC(=O)C1=C(C)NC(C)=C(C(=O)OC)C1c1cccc(Cl)c1Cl (centres undefined)
not listed: [15] | [16] | [17] | [18] | [19]
inactive: all other assays above

Cc1cccc(C)c1NC(=O)c1ccc(N)cc1
not listed: [6] | [16] | [17] | [18] | [19]
inactive: all other assays above

CCCCNS(=O)(=O)c1ccc(C)cc1
not listed: [3] | [4] | [5] | [18] | [19]
inactive: all other assays above

C=Cc1cccc(C)c1
not listed: [16] | [18] | [19]
inactive: all other assays above

Clc1ccnc(Cl)n1
not listed: [5] | [16] | [17] | [18] | [19]
inactive: all other assays above

O=c1[nH]c(=O)n([C@H]2C[C@H](O)[C@@H](CO)O2)cc1F
active: [2] 13.3 µM | [3] 11.9 µM
not listed: [1] | [15] | [18] | [19]
inactive: all other assays above

CC(CO)Oc1ccccc1 (centres undefined)
not listed: [1] | [7] | [15] | [19]
inactive: all other assays above

c1ccsc1
not listed: [14] | [18] | [19]
inactive: all other assays above

O=C(O)c1ccc2cc(C(=O)O)ccc2c1
not listed: [1] | [16] | [17] | [18] | [19]
inactive: all other assays above

CCCC(=O)OC(C)(C)Cc1ccccc1
not listed: [2] | [3] | [5] | [7] | [16] | [17] | [18] | [19]
inactive: all other assays above

Clc1sc(Cl)c(Cl)c1Cl
not listed: [15] | [18] | [19]
inactive: all other assays above

Cc1ccc(N/N=c2\c(=O)cc/c(=N\Nc3ccc(S(=O)(=O)O)cc3)c2=O)c(C)c1
not listed: [4] | [5] | [16] | [17] | [18]
inactive: all other assays above

CCCCCCCCCCOC(=O)c1ccccc1C(=O)OCCCCCCCC
not listed: [4] | [5] | [16] | [17] | [18] | [19]
inactive: all other assays above

COc1cccc(OC)c1C(=O)O
not listed: [5] | [15] | [16] | [17] | [18] | [19]
inactive: all other assays above

O[C@@H]([C@H](O)[C@H](O)CBr)[C@H](O)CBr
not listed: [1] | [5] | [16]
inactive: all other assays above

Cc1ccc(-c2ccccc2)cc1
not listed: [5] | [7] | [15] | [16] | [18] | [19]
inactive: all other assays above

CC(N=C(NC#N)Nc1ccncc1)C(C)(C)C (centres undefined)
not listed: [2] | [4] | [5] | [16] | [17]
inactive: all other assays above

CCCCCc1ccc(Cl)cc1
not listed: [1] | [5]
inactive: all other assays above
